Measured values published in PMC12136788.
Residue numbers refer to the chain shown, from its start. In all, about 24,000 sequences were measured (“enrichment r”: median about 0.99, highest 2% from about 3.7 on). Many of the other results were omitted from the sample, so the highest values are more common in it than they were.

T1: UNK ZnF1-3 (human, UniProt Q9C0B0 31-174)
T1 sequence: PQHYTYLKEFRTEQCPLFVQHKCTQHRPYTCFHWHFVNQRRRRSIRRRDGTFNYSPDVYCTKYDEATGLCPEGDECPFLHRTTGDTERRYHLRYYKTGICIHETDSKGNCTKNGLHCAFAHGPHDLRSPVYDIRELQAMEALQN

B1: chr9:127920631:127920632:-_ENSG00000119414_ENST00000456642|hu_mus|motif|central (ssRNA)
RNA: GGGAGUUCUACAGUCCGACGAUCAAUACGGUCAGGCCACUUAGCCUUUAGUGCAAGAAGAUAAGUGAAGGUCUCCAAACGGUAGUAACCUCUGUCUACAAAAUCACCCAUAAAUAUGUAGUUUGUGUCAGGAACCUGACCUCCCAACAGAGGAUUGAGCAUCA
B2: chr7:140404665:140404666:+_ENSG00000090266_ENST00000247866|hu_hu|hu_hu_hu_mus_False|1_1 (ssRNA)
RNA: GGGAGUUCUACAGUCCGACGAUCUGCUCCUACUCGUCCAGAGAGUUUACAGUGUCAGUCCUCGUCAUCAGGAGGGAUUCCCAGUUCUUCAUCUGUCCACUGUGAAGGAUCUGGAUAUGAAAAGUGACCCAGCACAGCUUCUGACAACAGAGGAUUGAGCAUCA
B3: chr7:109302599:109302600:-_ENSMUSG00000063550_ENSMUST00000070165|mus_mus|FALSE|FALSE (ssRNA)
RNA: GGGAGUUCUACAGUCCGACGAUCAGAGUCAUCUUCUCCAUCCUGCUGAUUGUUCUCAUCAACAGGUUUGCUCAGGAAGCUAAAUCUUUCUCCAUUUUCUGGAUACUCAGAGGGUGAAGCUAGAUCUUCUGAAUCAUGAUUAACCAACAGAGGAUUGAGCAUCA
B4: chr8:26227902:26227903:+_ENSG00000221914_ENST00000315985|hu_hu|motif|central (ssRNA)
RNA: GGGAGUUCUACAGUCCGACGAUCGGAAUGCCAACCCUAAUUCACUUUGUCUUGAAAUAUAUACAGAUUGUUUGUAGUAGCGGCGGCAAUGAUAUUUUCCUUGGGGUGCCAGGCUGUGUGAAGGAUUUUCUUAUUGAAGUCUAGCAACAGAGGAUUGAGCAUCA
B5: 16983635_16983755_221_5pUTR_ENSMUSG00000063358_ENSMUST00000069107|mouse|control|control (ssRNA)
RNA: GGGAGUUCUACAGUCCGACGAUCGACCAUCUCCGGGCCCGCCGCCGCCGCCGCCGCCAUGUUGGCUGCACAGCCGCCGCCGCCGCCGCCGCCGCCGCGUUCGGUUCGACGCUUCGCGGCUGCCGCUCGACUUAUGCUGCGCUUCAACAGAGGAUUGAGCAUCA
B6: chr3:179287964:179287965:+_ENSG00000136518_ENST00000429709|hu_hu|hu_hu_hu_mus_True|18_18 (ssRNA)
RNA: GGGAGUUCUACAGUCCGACGAUCCUUGAGUGGUGAGAUGGCCUCCAUGUUCUCCCUGGGCACGCGGAGGGCAUUGGUGUCUAUGUAGUAGGUGGGCCCGCCCUGCUUGCCUUUGUCGCCAUCUAUUUCCAUCAUUGUACUUCCCAACAGAGGAUUGAGCAUCA
B7: chr5:171327072:171327073:-_ENSG00000072803_ENST00000265094|hu_hu|FALSE|FALSE (ssRNA)
RNA: GGGAGUUCUACAGUCCGACGAUCUACCAGCUCUGCUGCACACAGAGACCUGGCAUCCAGGUACGAAAGAAUGUUUUCUGCUAUGUGAUCUAAGCCUUGCUCUGGUAAAGCGGUAAUAAAGUCCCGCUGCAACAUGGGCUUCAGCAACAGAGGAUUGAGCAUCA
B8: 97033003_97034721_1993_CDS_ENSG00000121152_ENST00000240423|human|control|control (ssRNA)
RNA: GGGAGUUCUACAGUCCGACGAUCCCUGUGGUUUGCCUCUGCAUCUGCCUCCUUUCCGGAGAGCGCUGUCAGCAGACUCCACAUGCUCUGCUUCAGUUUCUUCAUGUCCAUCUUUUUGGCAGUCUUGGCAUAGUGAAUUUCAAUCAACAGAGGAUUGAGCAUCA
B9: chr2:151796264:151796265:-_ENSMUSG00000027459_ENSMUST00000062047|mus_mus|motif|central (ssRNA)
RNA: GGGAGUUCUACAGUCCGACGAUCUGUUCGGCUGGCCUCAGAUGGGGACACAGGACUAUCACACAAGUUGAUGAGGCUGCGGAGGAUGUCGAGGUCCAGUUGGGGCCGGCGGCCAGAACAGGGCAGGACUCGGCGACUGGGUGUCAACAGAGGAUUGAGCAUCA
B10: chr17:38438176:38438177:+_ENSG00000171475_ENST00000323571|hu_mus|FALSE|FALSE (ssRNA)
RNA: GGGAGUUCUACAGUCCGACGAUCCCCCCUGACCAUGUAGCUAGGGACUGAGAGUCACAGGGAAGGGAAAGCUUACACCUGGAAUGUGAAGAAUCUGAUUUACAGCUGAUGGCAGGUUGGGUUUCCAGAAGGGCAGACAGCGCACAACAGAGGAUUGAGCAUCA
B11: chr1:163116941:163116942:-_ENSG00000143248_ENST00000313961|hu_mus|FALSE|FALSE (ssRNA)
RNA: GGGAGUUCUACAGUCCGACGAUCACAAAGCAGUCAGAAAGAACCAAAAAAAAGAAAAAAAAAAGAAAAAGAAAAAAGUGAGGGCUCUUAGACAACAGAUCCACAUAACCAAACUAACAUGAGCGAAAGAGUUAGCAACACAGCCAACAGAGGAUUGAGCAUCA
B12: chr14:76904430:76904431:+_ENSMUSG00000022010_ENSMUST00000022587|mus_mus|mus_mus_mus_hu_True|8_98 (ssRNA)
RNA: GGGAGUUCUACAGUCCGACGAUCUGCAGCCAAAAACAGAGAGAGGGAAAAAAAGAGGGAACACCAGCAGCCUUGUAUAAGCUAGAUAAAAUCUUCUGGCUUUCCGCAGCCCAGGGAGAAACAGAAAUGGUGCUGGCUAAUUUACAACAGAGGAUUGAGCAUCA
B13: chr14:76904430:76904431:+_ENSMUSG00000022010_ENSMUST00000022587|mus_mus|mus_mus_mus_hu_True|58_98 (ssRNA)
RNA: B12 RNA with U77C, G80A, U127A, G128C, U130G, G131C, C132A, U133G, G134C, G135C
B14: chr6:144948378:144948379:-_ENSMUSG00000030268_ENSMUST00000111742|mus_mus|FALSE|FALSE (ssRNA)
RNA: GGGAGUUCUACAGUCCGACGAUCAGGGAACACCAGGCCAGCAGGGCUGCAUGGGGAGCCCAAAUCUGCCCCAAUUAGAAACAAACAAACAAAAAAAAAACAACCAAAACAAAAAACAAAAGAACCUCACCAGCAAAAGAAACACAACAGAGGAUUGAGCAUCA
B15: chrX:71549762:71549763:+_ENSMUSG00000019087_ENSMUST00000019231|mus_mus|mus_mus_mus_hu_False|8_18 (ssRNA)
RNA: GGGAGUUCUACAGUCCGACGAUCAAACCCGUGUACUUCUUAUUGUUAGCACAACAUCACCAGAAAACGAUAACGACAGCCAAGCAGGACAGACAGUUAAGUAGUACUUCCACACUCCGCAAAUUCAAGGAACCUCAAACCUUACAACAGAGGAUUGAGCAUCA
B16: chr2:125499325:125499326:+_ENSMUSG00000091337_ENSMUST00000164756|mus_mus|FALSE|FALSE (ssRNA)
RNA: GGGAGUUCUACAGUCCGACGAUCGAGCUCUUCGGUCAGUCGAUUGACAACCAUCAGCGAAAACAGCUCUUCGAUAAAAGCUAGCUGGUCGAAAGGGCUCUUCUCACACCGCGCCUGAAAGCCGCCAUCCAGGGCAUCUCCGGCCAACAGAGGAUUGAGCAUCA

These binders were tested against T1, UNK ZnF1-3 (assay: nsRBNS (natural sequence RNA bind-n-seq); RBNS binding buffer (assumed for nsRBNS): 25 mM Tris pH 7.5, 150 mM KCl, 3 mM MgCl2, 0.01% Triton X-100, 500 ug/ml BSA, 20 U/ml SUPERase-In, 4 C; UNK is unkempt and MSI1 is Musashi-1; names of the RNAs are library labels; protein concentration not given here; high values mean tight binding).

Row | Binder | binding signal [enrichment R]
1 | B1 | 0.995
2 | B2 | 1.35
3 | B3 | 0.565
4 | B4 | 1.11
5 | B5 | 0.486
6 | B6 | 0.497
7 | B7 | 1.05
8 | B8 | 0.375
9 | B9 | 0.777
10 | B10 | 1.6
11 | B11 | 10.6
12 | B12 | 3.33
13 | B13 | 3.56
14 | B14 | 7.87
15 | B15 | 1.46
16 | B16 | 1.3
